eIF4E-4G inh: eIF4E–eIF4G protein interaction inhibitors, primary screen, biochemical, uHTS, TR-FRET, eIF4GI fragment; TR-FRET eIF4E-eIF4GI(517-606) binding, 2 h; inhibition, % at 21.7 µM; AID 782, 2007; actives 0.37% (n = 220,000);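 active = inhibition above about 30%, limit read from the data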;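 note: 0% = full FRET control wells and 100% = background wells lacking eIF4GI fragment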
EBV gp42 block: Epstein-Barr virus gp42 inhibitors, primary screen, biochemical, uHTS, fluorescence polarization; Glycoprotein 42 (Epstein-Barr virus (strain AG876)), Q1HVG2; Fluorescence polarization binding assay, mP read-out; inhibition, % (tested at 21.74 µM); actives 0.42% (n = 220,000); AID 1085, 2008; in the data active = inhibition above about 50%
zVAD death inh: inhibitors of zVAD-triggered necroptosis, primary screen, L929 cells; viability rescue, % at 10 µM; AID 1377, 2008; actives 0.38% (n = 220,000); L929 zVAD necroptosis rescue, ATP luminescence, 24 h; with zVAD 60 µM;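 active = activation, scaled between plate controls, above about 75%, limit read from the data; inactive = activation under that limit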;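 note: 0% = zVAD with DMSO and 100% = DMSO alone without zVAD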
TNF death inh: inhibitors of TNF-alpha triggered necroptosis, primary screen, cell-based, Jurkat FADD-/-, single concentration | activation (protection from cell death), % at 10 µM | Jurkat FADD-/- TNF necroptosis rescue, ATP luminescence, 24 h; 0 = TNF only, 100 = no-TNF cells | actives 0.068% (n = 220,000) | AID 463075, 2010;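 active = activation, meaning protection from cell death, of at least 50% relative to plate controls; inactive = activation below 50%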;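 note: necroptosis triggered by 40 ng/mL TNF-alpha added together with compound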
zVAD death conf: inhibitors of zVAD-triggered necroptosis in L929, confirmation, L929 cells, duplicate runs; actives 16% (n = 760); activation (protection from necroptosis), % at 10 µM; AID 463117, 2010; L929 zVAD-induced necroptosis rescue, ATP luminescence, 24 h; shares compounds with zVAD death inh;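 active = mean protection from necroptosis of at least 50% over duplicate tests; inactive = mean protection below 50%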;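 note: 0% = cells with zVAD alone and 100% = vehicle cells without zVAD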
An asterisk follows results filed as active; / = no result shown. Only some compounds are listed: those with a hit (about 1.2% of all), similar ones and a draw of the others.

SMILES | eIF4E-4G inh | EBV gp42 block | zVAD death inh | TNF death inh | zVAD death conf
COCC(C)n1c(C)cc(C(=O)CSc2nnnn2-c2ccc(O)cc2)c1C (stereo unspecified) | 0 | 11 | 76* | 0 | 47
COc1cc2cc(C(=O)N3CCN(Cc4ccc5c(c4)OCO5)CC3)c(=O)oc2cc1OC | 0 | -9 | 1 | 1 | /
CC(=O)/C=C(\C)Nc1ccc(-c2cnc(-c3ccccc3)o2)cc1 | -19 | -12 | 96* | -4 | 22
CCOCCCNC(=O)C(NC(=O)c1ccccc1O)c1ccc(Cl)cc1 (stereo unspecified) | 2 | 1 | 1 | 3 | /
COC(=O)c1c(C)[nH]c(C(=O)OCc2ccc(F)cc2)c1C | -3 | 4 | 79* | 1 | 3
Cc1ccccc1NC(=O)C(=Cc1ccc(C(=O)O)cc1)C(=O)Nc1ccccc1C | 2 | -11 | 79* | 43 | 38
CC1=C([N+](=O)[O-])C(c2ccccc2C(F)(F)F)NC(=O)N1C (stereo unspecified) | -3 | -8 | 0 | 1 | /
CCSc1nnc(-c2ccc(Cl)cc2)c2ccccc12 | -2 | -6 | 0 | 26 | /
O=C(OCc1cc(=O)n2c(n1)sc1ccccc12)c1cccc(O)c1 | 10 | -14 | 0 | 0 | /
COCCN(C(=S)Nc1c(C)cccc1C)C(C)c1ccco1 (stereo unspecified) | -8 | -15 | 0 | 0 | /
COc1ccc2nc(NC(=O)CN3CCN(C)CC3)sc2c1 | -2 | 0 | 92* | -1 | 37
COc1ccc(-c2cc(C(=O)Nc3cc(OC)cc(C(=O)Nc4cccc(C(F)(F)F)c4)c3)[nH]n2)cc1 | -9 | -31 | 79* | 2 | 3
N#CC(C#N)=C1C=CC=CN1/C(=C\c1ccco1)C(=O)c1ccc(-c2ccccc2)cc1 | -1 | 6 | 99* | -4 | 25
CS(=O)(=O)c1ccc(S(=O)CC(=O)Oc2ccc(Cl)cc2)c([N+](=O)[O-])c1 (stereo unspecified) | -2 | -4 | -1 | -2 | /
CCOC(=O)c1ccc(S(=O)(=O)NNC(=O)COc2cccc(C)c2)cc1 | 2 | -12 | 0 | 1 | /
CC(C)(C)NC(=O)Cn1nnc(-c2ccc(Cl)cc2)n1 | -4 | -11 | 84* | 0 | 2
CC(=O)N(C)c1ccc(NC(=O)Nc2ccc(C)cc2)cc1 | -5 | -8 | 77* | -1 | 37
CC(C)CCN1CCN(Cc2ccc(Sc3nncn3C)o2)CC1CCO (stereo unspecified) | 0 | 12 | 0 | 0 | /
CCOC(=O)C1C(=O)NC(SCC(=O)Nc2nccs2)=C(C#N)C1c1ccccc1OCC (stereo unspecified) | 0 | -12 | 88* | 16 | 67*
CCN1CCN(CC(=O)Nc2nc3ccc(OC)cc3s2)CC1 | -1 | 21 | 84* | 2 | 22
CCc1c(C)[nH]c(C(=O)OCc2ccccc2)c1C | 3 | -15 | 86* | 1 | 8
CCOc1ccc(/C=N/Nc2ccccn2)cc1OC | 1 | 2 | 80* | 23 | 4
O=C(c1ccccc1)N1CCN(C(=S)NCc2ccco2)CC1 | -9 | 0 | 0 | 2 | /
Cc1cccc(N2CCN(CC(O)COCc3cccs3)CC2)c1C (stereo unspecified) | 7 | 5 | 0 | 2 | /
CC(C)c1ccc(NC(=O)c2sccc2-n2cccc2)cc1 | 2 | 5 | 84* | 3 | 25
SMILES | eIF4E-4G inh | EBV gp42 block | zVAD death inh | TNF death inh | zVAD death conf
COc1ccc(-n2cnc3cc(NS(=O)(=O)c4ccc(C)cc4)ccc32)cc1 | -7 | -4 | 85* | 38 | 41
CNCc1ccccc1Sc1cccc(O)c1 | 22 | -3 | 0 | 2 | /
NC(=O)c1c(-c2ccccc2)oc2ccc(O)cc12 | -2 | -9 | 85* | 0 | 40
CCOC(=O)c1cc(-c2ccc(N3CCOCC3)cc2)nn1-c1ccccc1 | -3 | -12 | 2 | 1 | /
Nc1nonc1-n1nnc(C(=O)N/N=C/c2ccc(Br)cc2)c1CSC1=NCCS1 | 0 | -17 | 78* | -7 | 2
CC(=O)c1c(C)[nH]c(C(=O)OCc2cccc(Cl)c2)c1C | 1 | -5 | 79* | -1 | 8
COc1ccccc1NC(=O)Nc1ccncc1 | -2 | -4 | 1 | -2 | /
Cc1cc(Br)cnc1NC(=S)Nc1ccc(F)cc1F | 5 | -5 | -1 | 0 | /
O=C(Cn1nnc(-c2ccc(Cl)cc2)n1)NCC1CCCCC1 | 0 | -3 | 88* | -4 | 44
COc1ccc(OC)c(S(=O)(=O)NC(N)=NCCc2ccccc2)c1 | 2 | -10 | 2 | 1 | /
COc1ccc(NC(=O)c2ccc(S(=O)(=O)C(F)F)cc2)c(OC)c1 | -2 | 4 | 77* | 0 | 1
CC(C)c1ccc(-n2cnn(-c3ncccc3[N+](=O)[O-])c2=O)cc1 | -3 | 0 | 78* | 2 | 1
CC1CN(S(=O)(=O)c2ccc(C(=O)Nc3nccs3)cc2)CC(C)O1 (stereo unspecified) | -6 | -9 | 84* | 23 | 5
CCOC(=O)c1noc(C)c1C(=O)Nc1nc(C)cc(C)n1 | -2 | -7 | 0 | 0 | /
CC(C(=O)Nc1nncs1)N1C(=O)C2C3C=CC(C3)C2C1=O (stereo unspecified) | 4 | -29 | 78* | 1 | 0
O=C(C1=C[C@@H]2[C@H]3C(=O)N(c4ccccc4)C(=O)[C@H]3[C@@H](C(=O)c3ccc(Cl)cc3)N2C=C1)c1ccccc1 | 2 | -1 | 2 | -2 | /
CC(=O)N1C=Cc2c(c(C)c3c([nH]c4ccccc43)c2C)C1 | 4 | 40 | 47 | -11 | /
Cc1ccc(/C=N/Nc2nc3ccccc3[nH]2)s1 | 5 | 1 | 76* | 11 | 5
O=C(NC(=S)NCc1nc2ccccc2[nH]1)c1ccc(F)cc1 | 4 | -4 | 84* | 18 | 17
O=C(c1ccc(Br)cc1)c1sc(N2CCOCC2)nc1-c1ccccc1 | -4 | 8 | 2 | -1 | /
C/C=C/C=C/C(=O)Nc1nccs1 | -3 | -18 | 86* | 11 | 4
O=C(C1=NNCC1c1ccc(Cl)cc1)C1CO1 (stereo unspecified) | -3 | -11 | 89* | 57* | 94*
CC(C)NS(=O)(=O)c1ccc(CCC(=O)N2CCC(C(N)=O)CC2)cc1 | -3 | 37 | 1 | 1 | /
CCCCn1nnnc1SCC(=O)Nc1cccc(C)n1 | 2 | -21 | 0 | 0 | /
CC(C)(C)/C(O)=C/c1nc2ccccc2oc1=O | -2 | -18 | 88* | 10 | 8
COC(=O)c1ccc(/C=N/Nc2nc(C)c(C)s2)cc1 | 0 | -12 | 80* | 11 | 2
COc1ccc(S(=O)(=O)c2cnc3ccccc3n2)cc1 | 20 | -17 | 76* | 21 | 1

Source: PubChem
